Laboratory results published in the supplement of paper PMC6411743.
± gives the standard deviation of the averaged measurements. About 6,500 targets were measured; listed, in parts, are those with the largest changes and a random draw of the rest.

Compound: Nc1ncnc2c1ncn2[C@@H]1O[C@H](COP(=O)(O)OP(=O)(O)OP(=O)(O)O)[C@@H](O)[C@H]1O [adenosine triphosphate]
Assay: NP40-soluble protein abundance relative to vehicle (solubility fold change) (ratio); higher = more soluble protein in presence of ATP
How it was run: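 Data come from three independent experiments in which Dounce-homogenised Jurkat crude lysate was treated at eight concentrations from 0.1 to 10 mM. Treatment ran 10 min at room temperature and then 3 min at 37 °C, after which 0.8% NP40 and benzonase were added for 60 min at 4 °C before ultracentrifugation. The supernatant underwent TMT labelling and LC-MS/MS, and vsn-normalised intensities were expressed as fold change against the detergent-processed vehicle in each replicate.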

Sequence of UniProt Q8WX93 (Q8WX93 whole entry): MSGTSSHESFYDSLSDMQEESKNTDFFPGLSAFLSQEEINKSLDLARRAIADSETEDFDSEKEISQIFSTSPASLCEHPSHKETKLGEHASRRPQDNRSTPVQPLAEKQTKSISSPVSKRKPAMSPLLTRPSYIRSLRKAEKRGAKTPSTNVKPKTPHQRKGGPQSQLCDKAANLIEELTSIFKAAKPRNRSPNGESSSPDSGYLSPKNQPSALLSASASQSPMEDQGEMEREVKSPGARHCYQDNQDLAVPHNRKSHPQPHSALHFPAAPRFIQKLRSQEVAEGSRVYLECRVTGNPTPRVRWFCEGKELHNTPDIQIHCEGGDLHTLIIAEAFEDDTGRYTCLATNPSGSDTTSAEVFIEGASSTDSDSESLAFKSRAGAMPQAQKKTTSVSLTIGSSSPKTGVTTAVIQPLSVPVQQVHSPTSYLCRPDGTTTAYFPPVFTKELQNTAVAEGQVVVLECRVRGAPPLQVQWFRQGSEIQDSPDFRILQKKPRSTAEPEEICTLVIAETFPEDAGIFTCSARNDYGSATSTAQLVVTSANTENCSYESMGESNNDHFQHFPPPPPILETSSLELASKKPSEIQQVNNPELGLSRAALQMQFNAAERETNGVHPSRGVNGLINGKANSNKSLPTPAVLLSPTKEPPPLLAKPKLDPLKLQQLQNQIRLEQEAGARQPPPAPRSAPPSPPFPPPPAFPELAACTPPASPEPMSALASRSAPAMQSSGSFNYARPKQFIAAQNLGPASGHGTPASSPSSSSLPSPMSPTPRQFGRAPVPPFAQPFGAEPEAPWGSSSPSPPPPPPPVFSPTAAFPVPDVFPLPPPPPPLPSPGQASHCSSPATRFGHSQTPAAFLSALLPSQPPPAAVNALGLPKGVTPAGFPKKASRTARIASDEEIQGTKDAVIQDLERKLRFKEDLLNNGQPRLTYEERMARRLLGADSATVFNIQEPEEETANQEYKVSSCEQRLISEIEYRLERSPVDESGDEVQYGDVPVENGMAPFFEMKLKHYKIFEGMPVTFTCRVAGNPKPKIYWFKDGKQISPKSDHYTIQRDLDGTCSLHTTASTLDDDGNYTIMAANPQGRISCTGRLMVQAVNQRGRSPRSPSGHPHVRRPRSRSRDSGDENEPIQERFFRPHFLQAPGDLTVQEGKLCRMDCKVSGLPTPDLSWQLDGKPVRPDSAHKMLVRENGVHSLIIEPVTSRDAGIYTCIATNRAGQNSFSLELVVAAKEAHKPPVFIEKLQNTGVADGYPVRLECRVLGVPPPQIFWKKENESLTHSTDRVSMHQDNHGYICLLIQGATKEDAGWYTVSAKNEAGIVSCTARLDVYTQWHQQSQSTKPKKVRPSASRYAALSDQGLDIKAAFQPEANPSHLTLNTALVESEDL
Sequence of UniProt Q9NWZ3 (Q9NWZ3 whole entry): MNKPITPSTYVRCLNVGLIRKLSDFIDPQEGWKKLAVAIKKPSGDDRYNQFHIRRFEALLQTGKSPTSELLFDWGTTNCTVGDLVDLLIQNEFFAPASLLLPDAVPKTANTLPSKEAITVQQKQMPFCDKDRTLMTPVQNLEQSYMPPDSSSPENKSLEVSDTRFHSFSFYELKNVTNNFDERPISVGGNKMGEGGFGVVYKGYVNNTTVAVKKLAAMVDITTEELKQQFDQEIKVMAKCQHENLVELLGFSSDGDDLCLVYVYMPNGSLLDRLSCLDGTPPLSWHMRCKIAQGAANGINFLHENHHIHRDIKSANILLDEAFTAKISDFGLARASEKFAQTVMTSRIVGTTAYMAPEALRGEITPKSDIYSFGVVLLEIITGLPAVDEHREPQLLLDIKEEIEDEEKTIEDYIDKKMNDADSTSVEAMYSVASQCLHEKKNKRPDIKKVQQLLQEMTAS
Sequence of UniProt Q92626 (Q92626 whole entry): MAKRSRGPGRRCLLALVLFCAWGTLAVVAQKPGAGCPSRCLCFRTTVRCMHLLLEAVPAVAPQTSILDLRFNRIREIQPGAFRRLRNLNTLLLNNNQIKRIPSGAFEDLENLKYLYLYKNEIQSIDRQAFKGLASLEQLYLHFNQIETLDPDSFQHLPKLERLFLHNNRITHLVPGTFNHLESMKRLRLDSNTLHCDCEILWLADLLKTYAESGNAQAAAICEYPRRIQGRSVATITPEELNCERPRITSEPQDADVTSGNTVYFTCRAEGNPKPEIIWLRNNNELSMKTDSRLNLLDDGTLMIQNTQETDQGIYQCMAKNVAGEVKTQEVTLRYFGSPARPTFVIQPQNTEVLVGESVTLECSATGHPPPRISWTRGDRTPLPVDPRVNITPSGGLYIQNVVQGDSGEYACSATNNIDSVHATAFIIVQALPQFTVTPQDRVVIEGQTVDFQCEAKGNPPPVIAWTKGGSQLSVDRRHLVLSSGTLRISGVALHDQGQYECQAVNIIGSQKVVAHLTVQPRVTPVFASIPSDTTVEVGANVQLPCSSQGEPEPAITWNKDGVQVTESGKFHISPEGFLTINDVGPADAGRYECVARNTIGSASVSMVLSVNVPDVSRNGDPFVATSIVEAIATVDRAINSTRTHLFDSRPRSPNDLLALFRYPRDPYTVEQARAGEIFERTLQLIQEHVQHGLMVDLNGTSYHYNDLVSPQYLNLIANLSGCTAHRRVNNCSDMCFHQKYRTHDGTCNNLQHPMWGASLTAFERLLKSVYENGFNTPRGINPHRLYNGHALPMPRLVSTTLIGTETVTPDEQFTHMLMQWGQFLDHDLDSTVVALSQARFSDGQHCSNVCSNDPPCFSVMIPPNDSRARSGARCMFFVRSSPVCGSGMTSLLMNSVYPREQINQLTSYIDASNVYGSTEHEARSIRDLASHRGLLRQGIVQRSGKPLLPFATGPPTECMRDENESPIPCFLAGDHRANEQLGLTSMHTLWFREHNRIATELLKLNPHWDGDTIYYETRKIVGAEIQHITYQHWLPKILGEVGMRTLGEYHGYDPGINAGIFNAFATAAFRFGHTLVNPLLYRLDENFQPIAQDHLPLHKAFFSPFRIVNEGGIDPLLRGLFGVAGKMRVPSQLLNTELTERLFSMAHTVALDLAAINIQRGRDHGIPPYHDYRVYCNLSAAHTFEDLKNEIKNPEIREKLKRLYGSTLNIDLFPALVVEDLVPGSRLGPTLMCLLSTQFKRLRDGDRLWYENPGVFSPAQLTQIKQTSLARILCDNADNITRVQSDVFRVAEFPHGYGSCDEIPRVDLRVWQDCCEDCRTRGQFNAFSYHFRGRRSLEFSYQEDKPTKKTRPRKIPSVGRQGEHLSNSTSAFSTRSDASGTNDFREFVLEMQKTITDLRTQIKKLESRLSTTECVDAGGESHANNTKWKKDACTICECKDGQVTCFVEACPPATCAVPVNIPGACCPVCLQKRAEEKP
Sequence of UniProt Q99653 (Q99653 whole entry): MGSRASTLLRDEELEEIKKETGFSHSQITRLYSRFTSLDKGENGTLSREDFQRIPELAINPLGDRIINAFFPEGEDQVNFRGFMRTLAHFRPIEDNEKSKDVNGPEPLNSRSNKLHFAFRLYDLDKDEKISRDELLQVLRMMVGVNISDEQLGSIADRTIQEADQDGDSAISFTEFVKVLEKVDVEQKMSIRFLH
Sequence of UniProt Q9BRP4 (Q9BRP4 whole entry): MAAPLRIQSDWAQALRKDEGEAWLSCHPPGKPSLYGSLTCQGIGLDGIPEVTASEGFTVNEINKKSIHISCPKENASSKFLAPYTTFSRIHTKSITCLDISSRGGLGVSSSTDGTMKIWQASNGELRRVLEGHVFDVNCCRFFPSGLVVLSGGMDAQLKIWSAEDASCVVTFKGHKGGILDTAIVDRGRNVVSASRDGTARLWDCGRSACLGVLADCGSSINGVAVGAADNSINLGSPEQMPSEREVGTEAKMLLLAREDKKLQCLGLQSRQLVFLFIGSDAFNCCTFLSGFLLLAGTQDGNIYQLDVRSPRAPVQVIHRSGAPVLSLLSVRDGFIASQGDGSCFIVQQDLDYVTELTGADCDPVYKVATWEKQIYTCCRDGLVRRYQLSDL
Sequence of UniProt Q96LD8 (Q96LD8 whole entry): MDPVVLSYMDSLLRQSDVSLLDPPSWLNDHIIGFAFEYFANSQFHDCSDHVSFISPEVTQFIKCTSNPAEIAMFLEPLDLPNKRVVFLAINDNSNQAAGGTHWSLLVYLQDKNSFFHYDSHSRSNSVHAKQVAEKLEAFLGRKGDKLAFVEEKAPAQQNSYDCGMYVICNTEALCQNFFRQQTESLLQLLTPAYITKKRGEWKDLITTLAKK
Sequence of UniProt Q9H974 (Q9H974 whole entry): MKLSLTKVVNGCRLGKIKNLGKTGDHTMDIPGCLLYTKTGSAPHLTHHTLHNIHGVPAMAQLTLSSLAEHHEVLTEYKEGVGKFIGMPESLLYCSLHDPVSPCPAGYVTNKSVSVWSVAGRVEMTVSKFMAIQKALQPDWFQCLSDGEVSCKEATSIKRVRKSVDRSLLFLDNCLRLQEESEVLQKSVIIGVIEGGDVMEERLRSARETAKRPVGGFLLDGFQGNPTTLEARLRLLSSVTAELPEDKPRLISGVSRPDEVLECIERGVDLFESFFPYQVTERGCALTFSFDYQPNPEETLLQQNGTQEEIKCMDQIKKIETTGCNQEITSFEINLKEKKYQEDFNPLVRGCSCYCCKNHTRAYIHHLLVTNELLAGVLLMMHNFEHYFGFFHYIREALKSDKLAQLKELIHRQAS
Sequence of UniProt Q96AD5 (Q96AD5 whole entry): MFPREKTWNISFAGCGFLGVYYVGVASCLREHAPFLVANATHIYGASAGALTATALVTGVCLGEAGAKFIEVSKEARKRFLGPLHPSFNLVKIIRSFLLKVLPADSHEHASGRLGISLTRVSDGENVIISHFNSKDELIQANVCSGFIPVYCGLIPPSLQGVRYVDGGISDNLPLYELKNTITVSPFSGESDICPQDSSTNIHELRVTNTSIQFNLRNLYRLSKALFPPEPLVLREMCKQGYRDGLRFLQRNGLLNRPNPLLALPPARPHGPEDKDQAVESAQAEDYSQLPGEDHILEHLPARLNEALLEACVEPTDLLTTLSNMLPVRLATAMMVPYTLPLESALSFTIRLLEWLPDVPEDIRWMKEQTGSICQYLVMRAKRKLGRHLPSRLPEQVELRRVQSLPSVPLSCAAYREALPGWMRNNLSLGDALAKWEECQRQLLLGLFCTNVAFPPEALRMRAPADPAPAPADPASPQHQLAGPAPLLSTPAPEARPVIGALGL

Target	NP40-soluble protein abundance (concentration: 1mM)	NP40-soluble protein abundance (concentration: 2mM)	NP40-soluble protein abundance (concentration: 4mM)	NP40-soluble protein abundance (concentration: 6mM)	NP40-soluble protein abundance (concentration: 8mM)	NP40-soluble protein abundance (concentration: 10mM)
DHX33 (UniProt Q9H6R0)	1.04 ± 0.059	1.1 ± 0.012	1.349 ± 0.0092	1.29 ± 0.089	1.44 ± 0.18	1.51 ± 0.2
UniProt Q9NY12|Q9NY12-2	1.11 ± 0.061	1.18 ± 0.084	1.29 ± 0.067	1.41 ± 0.16	1.72 ± 0.15	1.93 ± 0.32
ARMC1 (UniProt Q9NVT9)	0.913 ± 0.046	0.946 ± 0.018	0.876 ± 0.024	0.866 ± 0.063	0.881 ± 0.035	0.908 ± 0.029
LUC7L (UniProt Q9NQ29)	2.7 ± 0.14	2.9 ± 0.11	2.86 ± 0.17	3.28 ± 0.17	2.93 ± 0.17	3.11 ± 0.15
UniProt Q969U7|Q969U7-2	1.02 ± 0.072	1.01 ± 0.012	0.965 ± 0.055	0.983 ± 0.029	0.978 ± 0.072	0.986 ± 0.081
FUT8 (UniProt Q9BYC5)	1 ± 0.035	0.987 ± 0.052	1.02 ± 0.025	0.9889 ± 0.0069	1.04 ± 0.045	1.01 ± 0.039
UniProt Q96P11-2	1.05 ± 0.039	1.05 ± 0.03	1.11 ± 0.058	1.09 ± 0.068	1.13 ± 0.083	1.18 ± 0.072
UniProt Q96JM3	1.02 ± 0.043	1.02 ± 0.042	1.03 ± 0.048	1.12 ± 0.037	1.1 ± 0.039	1.12 ± 0.025
UniProt Q99653	0.961 ± 0.041	0.989 ± 0.011	0.983 ± 0.029	0.965 ± 0.054	0.961 ± 0.059	0.931 ± 0.037
PAAF1 (UniProt Q9BRP4)	1.02 ± 0.037	1.04 ± 0.02	1.01 ± 0.072	0.982 ± 0.02	0.977 ± 0.011	1.01 ± 0.023
UniProt Q9H6R4|Q9H6R4-4|A0A0A0MRW6|Q9H6R4-2	1.08 ± 0.049	1.03 ± 0.018	1.28 ± 0.027	1.31 ± 0.041	1.39 ± 0.15	1.72 ± 0.15
UniProt Q9NUQ7|D6RA67	1.09 ± 0.15	1.07 ± 0.13	1.05 ± 0.093	0.95 ± 0.18	1.08 ± 0.072	1.02 ± 0.091
DSCC1 (UniProt Q9BVC3)	1.04 ± 0.038	1.06 ± 0.011	1.03 ± 0.018	1.01 ± 0.021	1.077 ± 0.0062	1.05 ± 0.037
SRPK1 (UniProt Q96SB4)	1.31 ± 0.091	1.39 ± 0.079	1.5 ± 0.099	1.63 ± 0.12	1.67 ± 0.083	1.74 ± 0.11
UniProt Q9BXK5|Q9BXK5-4	0.958 ± 0.041	0.97 ± 0.011	0.957 ± 0.028	0.988 ± 0.021	0.926 ± 0.031	0.916 ± 0.052
ATG4C (UniProt Q96DT6)	1.036 ± 0.003	1.05 ± 0.081	1.04 ± 0.041	0.992 ± 0.12	1.05 ± 0.087	1 ± 0.092
UniProt Q9BSW2-2	0.967 ± 0.041	1.01 ± 0.034	1.02 ± 0.02	1.01 ± 0.018	0.972 ± 0.0098	0.988 ± 0.04
VPS37B (UniProt Q9H9H4)	0.992 ± 0.11	0.958 ± 0.12	0.967 ± 0.057	0.983 ± 0.12	0.946 ± 0.073	0.887 ± 0.13
UniProt Q9BWW4|Q9BWW4-2|Q9BWW4-3	1.05 ± 0.11	0.958 ± 0.12	0.933 ± 0.12	0.999 ± 0.12	0.956 ± 0.056	0.906 ± 0.1
UniProt Q9BS26	0.982 ± 0.043	0.956 ± 0.035	0.943 ± 0.057	0.945 ± 0.067	0.952 ± 0.06	0.941 ± 0.054

Target	NP40-soluble protein abundance (concentration: 1mM)	NP40-soluble protein abundance (concentration: 2mM)	NP40-soluble protein abundance (concentration: 4mM)	NP40-soluble protein abundance (concentration: 6mM)	NP40-soluble protein abundance (concentration: 8mM)	NP40-soluble protein abundance (concentration: 10mM)
CDK5RAP3 (UniProt Q96JB5)	0.997 ± 0.041	1.05 ± 0.066	1.08 ± 0.065	1.11 ± 0.068	1.12 ± 0.045	1.14 ± 0.099
UniProt Q9BTL3	0.928 ± 0.13	0.882 ± 0.066	0.95 ± 0.059	1 ± 0.11	0.888 ± 0.028	0.869 ± 0.059
DDX21 (UniProt Q9NR30)	1.29 ± 0.046	1.42 ± 0.042	1.65 ± 0.098	2.04 ± 0.17	2.53 ± 0.21	3.17 ± 0.13
UniProt Q96KB5|Q96KB5-2	1 ± 0.038	0.98 ± 0.051	0.964 ± 0.031	0.949 ± 0.083	0.958 ± 0.042	0.965 ± 0.039
PGAM5 (UniProt Q96HS1)	1.1 ± 0.037	1.14 ± 0.083	1.3 ± 0.06	1.48 ± 0.16	1.64 ± 0.089	1.72 ± 0.11
UniProt Q96QF0|Q96QF0-2	0.996 ± 0.032	0.946 ± 0.021	1.03 ± 0.034	1.001 ± 0.0051	0.994 ± 0.062	0.979 ± 0.078
GTF2H4 (UniProt Q92759)	1.08 ± 0.072	1.04 ± 0.035	1.09 ± 0.059	0.975 ± 0.13	1.16 ± 0.069	1.12 ± 0.036
ELMO1 (UniProt Q92556)	1.05 ± 0.05	1.04 ± 0.043	1.02 ± 0.036	1 ± 0.067	1.04 ± 0.038	1.05 ± 0.05
DDX23 (UniProt Q9BUQ8)	1.14 ± 0.052	1.23 ± 0.1	1.38 ± 0.13	1.52 ± 0.21	1.69 ± 0.17	1.81 ± 0.2
PXDN (UniProt Q92626)	1.06 ± 0.1	1.03 ± 0.067	1.09 ± 0.06	1.05 ± 0.049	1.04 ± 0.074	1.06 ± 0.1
SENP8 (UniProt Q96LD8)	0.97 ± 0.057	0.942 ± 0.032	0.943 ± 0.014	0.922 ± 0.035	0.911 ± 0.024	0.932 ± 0.023
UniProt Q9NZC7|Q9NZC7-2	1.028 ± 0.01	1.04 ± 0.073	1.04 ± 0.1	1.08 ± 0.13	1.06 ± 0.073	1.2 ± 0.29
DHRS4 (UniProt Q9BTZ2)	0.9895 ± 0.0086	0.987 ± 0.019	0.989 ± 0.043	0.956 ± 0.028	0.968 ± 0.035	0.988 ± 0.018
PUS7 (UniProt Q96PZ0)	0.969 ± 0.059	0.974 ± 0.057	0.967 ± 0.034	0.941 ± 0.076	0.963 ± 0.03	0.968 ± 0.036
IRAK4 (UniProt Q9NWZ3)	1.02 ± 0.042	1.03 ± 0.045	1.01 ± 0.051	0.985 ± 0.057	0.996 ± 0.043	0.988 ± 0.047
UniProt Q92804|Q92804-2	1.05 ± 0.14	1.07 ± 0.15	1.24 ± 0.2	1.5 ± 0.29	1.59 ± 0.21	2.05 ± 0.3
UniProt Q96B36|Q96B36-3	0.861 ± 0.098	0.826 ± 0.085	0.765 ± 0.029	0.826 ± 0.091	0.747 ± 0.071	0.693 ± 0.12
UniProt Q9NVX7-2|A0A075B6T4|Q9NVX7	1 ± 0.072	1.02 ± 0.066	1 ± 0.11	0.957 ± 0.095	1.05 ± 0.065	0.975 ± 0.036
UniProt Q969M3|Q969M3-3	0.981 ± 0.16	0.97 ± 0.19	0.974 ± 0.22	0.987 ± 0.24	0.961 ± 0.19	0.996 ± 0.19
IARS2 (UniProt Q9NSE4)	1.04 ± 0.08	1.02 ± 0.075	0.991 ± 0.069	0.977 ± 0.1	1.02 ± 0.056	0.98 ± 0.069

Target	NP40-soluble protein abundance (concentration: 1mM)	NP40-soluble protein abundance (concentration: 2mM)	NP40-soluble protein abundance (concentration: 4mM)	NP40-soluble protein abundance (concentration: 6mM)	NP40-soluble protein abundance (concentration: 8mM)	NP40-soluble protein abundance (concentration: 10mM)
DDX18 (UniProt Q9NVP1)	1.21 ± 0.029	1.3 ± 0.024	1.503 ± 0.0076	1.74 ± 0.035	2.07 ± 0.024	2.36 ± 0.16
UniProt Q92833|Q92833-2	1.33 ± 0.27	1.32 ± 0.34	1.48 ± 0.51	1.49 ± 0.48	1.59 ± 0.63	1.76 ± 0.69
MRPL16 (UniProt Q9NX20)	1.17 ± 0.12	1.08 ± 0.11	1.06 ± 0.16	1.11 ± 0.38	1.08 ± 0.18	0.981 ± 0.14
UniProt Q9UBK8|Q9UBK8-2	0.946 ± 0.042	1.01 ± 0.066	0.941 ± 0.058	0.97 ± 0.068	0.973 ± 0.028	0.978 ± 0.08
UniProt Q9BTX1|Q9BTX1-2|Q9BTX1-5|Q9BTX1-6	1.01 ± 0.076	1.01 ± 0.071	1.03 ± 0.1	0.996 ± 0.13	1.06 ± 0.044	1.08 ± 0.084
UniProt Q9P035|H3BS72	1.1 ± 0.16	1.1 ± 0.11	1.1 ± 0.11	1.01 ± 0.091	1.1 ± 0.033	1.15 ± 0.083
PECR (UniProt Q9BY49)	0.965 ± 0.093	0.966 ± 0.037	0.994 ± 0.073	0.984 ± 0.076	1.02 ± 0.053	1.05 ± 0.033
UniProt Q8WX93|Q8WX93-3|Q8WX93-4|Q8WX93-5|Q8WX93-8	0.978 ± 0.024	0.966 ± 0.046	1.01 ± 0.026	0.97 ± 0.042	0.971 ± 0.044	0.986 ± 0.036
FAM117A (UniProt Q9C073)	1.04 ± 0.03	0.992 ± 0.02	0.999 ± 0.039	1.01 ± 0.025	0.972 ± 0.053	0.972 ± 0.024
UniProt Q96AT9|Q96AT9-2	1.06 ± 0.092	1.07 ± 0.047	1.06 ± 0.075	1.05 ± 0.073	0.991 ± 0.064	0.993 ± 0.048
ITPKC (UniProt Q96DU7)	0.986 ± 0.048	0.971 ± 0.041	1.0284 ± 0.00016	0.857 ± 0.11	0.886 ± 0.026	0.883 ± 0.019
UniProt Q9NYK6|Q9NYK6-3	1.09 ± 0.13	1.02 ± 0.026	1.04 ± 0.011	1.05 ± 0.089	0.99 ± 0.066	1.05 ± 0.026
UniProt Q9NUL5	0.948 ± 0.041	0.972 ± 0.048	0.921 ± 0.029	0.921 ± 0.057	0.908 ± 0.025	0.924 ± 0.035
UniProt Q9NQW7-3	1.01 ± 0.044	0.994 ± 0.029	0.968 ± 0.044	0.976 ± 0.052	0.991 ± 0.043	0.966 ± 0.036
UniProt Q96HN2-2|Q96HN2	0.919 ± 0.042	0.934 ± 0.051	0.898 ± 0.025	0.939 ± 0.052	0.911 ± 0.017	0.934 ± 0.01
UniProt Q9NW64	1.05 ± 0.068	1.04 ± 0.041	1.07 ± 0.034	1.09 ± 0.05	1.1 ± 0.049	1.11 ± 0.019
UniProt Q9H974|Q9H974-4	1.03 ± 0.044	1 ± 0.035	1 ± 0.029	0.996 ± 0.044	1.02 ± 0.016	0.991 ± 0.025
UniProt Q96CN4|Q96CN4-2	0.985 ± 0.035	1.02 ± 0.061	1.13 ± 0.21	1.1 ± 0.084	1 ± 0.034	1.05 ± 0.059
PNPLA2 (UniProt Q96AD5)	1.04 ± 0.047	1 ± 0.069	1.02 ± 0.064	0.927 ± 0.12	0.994 ± 0.062	1.06 ± 0.1
TM9SF3 (UniProt Q9HD45)	1.04 ± 0.12	1.03 ± 0.1	1.01 ± 0.079	0.946 ± 0.12	1.05 ± 0.099	1.01 ± 0.097
